What all share (test): NCI-60 one-dose screen, 48 h (100 = growth as untreated, 0 = no growth, -100 = all killed)
The test system of one test is SR leukemia. To be noted: 10 µM.
For another test, the system named is RPMI-8226 leukemia. The following applies: 10 µM.
For another test, the system named is OVCAR-8 ovarian. The following applies: 10 µM.
A further test relates to OVCAR-5 ovarian. To be noted: 10 µM.
In a further test the test system is OVCAR-4 ovarian. The following applies: 10 µM.
A further test deals with SK-OV-3 ovarian. To be noted: 10 µM.
A further test relates to IGROV1 ovarian. The following applies: 10 µM.
The next test concerns OVCAR-3 ovarian. The following applies: 10 µM.
The test system of another test is HS 578T breast. To be noted: 10 µM.
The subject of a further test is NCI/ADR-RES ovarian. The following applies: 10 µM.
The next test concerns T-47D breast. The following applies: 10 µM.
The test system of the next test is BT-549 breast. The following applies: 10 µM.
In a further test the test system is MDA-MB-435 melanoma. The following applies: 10 µM.
The next test has as its system SW-620 colon. To be noted: 10 µM.
The next test relates to MCF7 breast. The following applies: 10 µM unless noted.
Another test relates to HCT-116 colon. To be noted: 10 µM.
Another test has as its system HCC-2998 colon. To be noted: 10 µM.
The next test relates to KM12 colon. To be noted: 10 µM.

Results on nine compounds are retold here after PubChem BioAssay (NCI).

This is part of a sample that, as a whole, favours compounds with a hit. Of some 83,000 tested, about 20% had one in any assay.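 Single-dose data. Exposure time 48 hours. Values below 10 considered active.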 Unmarked numbers belong to inactive results. Activity calls are given as the source filed them.

`O=C(O)c1cccc([N+](=O)[O-])c1`: the growth with SR leukemia was 97.4%; in the test with RPMI-8226 leukemia, 120%; in the test on OVCAR-8 ovarian it was 103%; with OVCAR-5 ovarian it was 120%; with OVCAR-4 ovarian, 105%; in the test on SK-OV-3 ovarian it was 113%. Moreover, the growth in the test with IGROV1 ovarian is 113%; in the test on OVCAR-3 ovarian it was 109%; in the test on HS 578T breast it was 110%; in the test on NCI/ADR-RES ovarian, 107%; in the test on T-47D breast it was 109%; in the test with BT-549 breast, 108%. Further, the growth with MDA-MB-435 melanoma was 111%; in the test on SW-620 colon, 111%; in the test with MCF7 breast, 99.2%; in the test with HCT-116 colon, 102%; in the test with HCC-2998 colon it was 102%; with KM12 colon, 105%.

Turning to `C/C(=N\O)C1(O)CCCCC1`, the growth in the test on SR leukemia is 94.3%; in the test with RPMI-8226 leukemia it was 100%; in the test on OVCAR-8 ovarian it was 94.1%; in the test on OVCAR-5 ovarian it was 103%; in the test with OVCAR-4 ovarian, 110%; in the test on SK-OV-3 ovarian, 98.1%. Further, the growth was 97.9% with IGROV1 ovarian; 94.7% in the test with OVCAR-3 ovarian; 62.5% with HS 578T breast; 110% in the test with NCI/ADR-RES ovarian; 72.7% in the test on T-47D breast; 102% in the test with BT-549 breast. Also, the growth is 108% in the test on MDA-MB-435 melanoma; 101% in the test with SW-620 colon; 50.7% with MCF7 breast; 101% in the test on HCT-116 colon; 109% in the test with HCC-2998 colon; 94.6% in the test on KM12 colon.

`COC1=CC(=O)c2nc(Cl)ccc2C1=O`: the growth is 5.55% (active) with SR leukemia; 3.41% (active) in the test on RPMI-8226 leukemia; 7.95% (active) in the test on OVCAR-8 ovarian; 11.6% in the test on OVCAR-5 ovarian; -97% (active) with OVCAR-4 ovarian; 89.4% in the test with SK-OV-3 ovarian. Further, the growth in the test with IGROV1 ovarian was 20.4%; in the test on OVCAR-3 ovarian, -2.3% (active); with HS 578T breast, 74.7%; in the test with NCI/ADR-RES ovarian, 5.5% (active); in the test on T-47D breast it was -38.7% (active); in the test with BT-549 breast it was 106%. Besides, the growth in the test on MDA-MB-435 melanoma was -42.1% (active); with SW-620 colon, -59.8% (active); in the test with MCF7 breast, -56.8% (active); in the test with HCT-116 colon, -32.7% (active); in the test with HCC-2998 colon it was 100%; with KM12 colon it was 91.3%.

`CCOc1ccc(/C=C/C(=O)c2ccccc2)cc1`: the growth with SR leukemia was 40.6%; in the test on RPMI-8226 leukemia it was 9.27% (active); in the test on OVCAR-8 ovarian it was 95.6%; with OVCAR-5 ovarian, 106%; in the test with OVCAR-4 ovarian, 102%; with SK-OV-3 ovarian it was 103%. Also, the growth in the test on IGROV1 ovarian is 74.8%; with OVCAR-3 ovarian, 93.7%; in the test on HS 578T breast, 120%; in the test on NCI/ADR-RES ovarian it was 105%; with T-47D breast, 88.8%; in the test with BT-549 breast, 102%. The growth was 89.2% with MDA-MB-435 melanoma; 96.4% in the test with SW-620 colon; 70.5% in the test with MCF7 breast; 83.7% in the test on HCT-116 colon; 92.5% with HCC-2998 colon; 80.2% with KM12 colon.

For the compound `CC(=O)NC(N)=S`, the growth is 90.4% with SR leukemia; 103% in the test on RPMI-8226 leukemia; 104% in the test on OVCAR-8 ovarian; 116% in the test on OVCAR-5 ovarian; 111% in the test with OVCAR-4 ovarian; 118% with SK-OV-3 ovarian. In addition, the growth in the test with IGROV1 ovarian is 121%; with OVCAR-3 ovarian, 119%; in the test on HS 578T breast it was 115%; with NCI/ADR-RES ovarian it was 110%; in the test with T-47D breast it was 124%; in the test on BT-549 breast, 117%. The growth in the test on MDA-MB-435 melanoma was 117%; in the test on SW-620 colon, 101%; in the test with MCF7 breast it was 86.5%; with HCT-116 colon, 111%; in the test with HCC-2998 colon, 100%; in the test on KM12 colon, 107%.

`CN(C)c1ccc(C(c2ccc(O)cc2)c2ccc(N(C)C)cc2)cc1`: the growth in the test with SR leukemia is 67.5%; with RPMI-8226 leukemia, 80.1%; in the test with OVCAR-8 ovarian, 94.1%; with OVCAR-5 ovarian, 98.6%; with OVCAR-4 ovarian, 94.9%; in the test on SK-OV-3 ovarian, 104%. Further, the growth is 106% in the test with IGROV1 ovarian; 92.5% in the test on OVCAR-3 ovarian; 91.8% with HS 578T breast; 93.9% in the test with NCI/ADR-RES ovarian; 59.8% with T-47D breast; 103% with BT-549 breast. Also, the growth in the test on MDA-MB-435 melanoma was 41.8%; in the test on SW-620 colon, 96.5%; in the test with MCF7 breast, 78.6%; in the test on HCT-116 colon, 93.9%; in the test on HCC-2998 colon it was 117%; with KM12 colon it was 89.5%.

Regarding `Oc1ccc(N=Nc2ccc(Br)cc2)c(O)c1`, the growth in the test with SR leukemia was -8.8% (active); in the test with RPMI-8226 leukemia, -37.3% (active); with OVCAR-8 ovarian, 24.1%; in the test on OVCAR-5 ovarian, 80.7%; with OVCAR-4 ovarian, 33.7%; in the test with SK-OV-3 ovarian, 25.7%. The growth in the test with IGROV1 ovarian was -15.3% (active); in the test with OVCAR-3 ovarian, -65.2% (active); in the test with HS 578T breast it was 10.4%; in the test with NCI/ADR-RES ovarian, -55.4% (active); with T-47D breast, 28%; in the test on BT-549 breast it was 46.1%. In addition, the growth in the test with MDA-MB-435 melanoma was -49% (active); with SW-620 colon, 18.8%; in the test with MCF7 breast, 15.6%; in the test with HCT-116 colon, 18.1%; with HCC-2998 colon, 33.6%; with KM12 colon it was 8.35% (active).

As to `N#CCc1ccc([N+](=O)[O-])cc1`, the growth is 105% in the test with SR leukemia; 109% in the test on RPMI-8226 leukemia; 89.5% with OVCAR-8 ovarian; 119% in the test with OVCAR-5 ovarian; 111% with OVCAR-4 ovarian; 101% in the test on SK-OV-3 ovarian. Also, the growth in the test with IGROV1 ovarian is 135%; with OVCAR-3 ovarian, 117%; in the test on HS 578T breast, 98%; in the test with NCI/ADR-RES ovarian, 106%; in the test on T-47D breast it was 98.6%; with BT-549 breast, 102%. Further, the growth was 114% in the test with MDA-MB-435 melanoma; 94.5% with SW-620 colon; 89.8% with MCF7 breast; 109% in the test with HCT-116 colon; 101% in the test with HCC-2998 colon; 109% with KM12 colon.

`O=C(Nc1cccc(NC(=O)Nc2cc(C(F)(F)F)ccc2Cl)c1)Nc1cc(C(F)(F)F)ccc1Cl`: the growth with SR leukemia is -15.6% (active); in the test with RPMI-8226 leukemia it was -14.5% (active); with OVCAR-8 ovarian it was 14.3%; in the test on OVCAR-5 ovarian, 27.7%; with OVCAR-4 ovarian, 7.2% (active); with SK-OV-3 ovarian, 36.2%. Moreover, the growth was 26.9% with IGROV1 ovarian; -5.64% (active) in the test on OVCAR-3 ovarian; 18.9% in the test on HS 578T breast; 26.2% in the test on NCI/ADR-RES ovarian; 8.32% (active) with T-47D breast; 17.8% in the test with BT-549 breast. Further, the growth is 12.8% in the test on MDA-MB-435 melanoma; 13.5% in the test on SW-620 colon; 6.53% (active) in the test with MCF7 breast; 13.2% in the test with HCT-116 colon; 37.6% in the test on HCC-2998 colon; 12.1% with KM12 colon.
